Compound activity as filed in PubChem BioAssay.
In the library only some 12% were active in any assay of this set; here they are far more common.
NS1 inh – inhibitors of influenza NS1 protein function. Potency, µM (top dose mostly 46.1 µM), inactives show top-dose activity, positive = more growth. 0.4% of 270,000 active; calls by dose curve; note: actives are rising curves; nearly all actives have a fitted effect of over 50% in size
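OD600 was taken as the measure of yeast growth restored by compound in an NS1-expressing S. cerevisiae strain. Cells had been washed out of glucose medium and diluted 1:100 into galactose -URA medium, pH 6.0.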
AMA1-RON2 inh – disrupts binding of P. falciparum AMA1 to RON2; AlphaScreen AMA1-biotinylated RON2 peptide binding; Potency, µM (highest dose often 58.2 µM), inactives show at the top dose activity change, negative = inhibition, actives largely listed as inhibitors; AID 720542; 0.2% of 360,000 active;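 note: 0% = vehicle wells and -100% = peptide control; nearly all actives have a fitted effect of over 45% in size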
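AMA1 (3D7) with his tag at 25 nM final met compounds first, then biotinylated RON2 peptide at 25 nM; detection used donor plus acceptor beads, 10 µg/mL apiece, read by AlphaScreen after 30 min at room temperature.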
Pf growth 96h – P. falciparum growth inhibition at 96 hours; P. falciparum luciferase reporter growth, 96 h; Potency, µM (titrated, usually from 28.7 µM), for inactives: at the highest dose activity change, negative = inhibition, most hits filed as inhibitors; 6.9% of 320,000 active; AID 504834; note: % is set by controls: 0 for no effect and ±100 for the full control effect
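Luminescence readout: decreased luciferase signal marks inhibited growth of reporter-expressing P. falciparum in infected red cells (2% hematocrit, 0.05% parasitemia final), exposed to compound two generations (96 h, 37 C, 5% CO2).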
SARS PLP yeast – inhibitors of SARS-CoV papain-like protease in yeast; S. cerevisiae expressing SARS-CoV PLpro, growth rescue; Potency, µM (doses to about 32.9 µM), inactives show top-dose activity, positive = growth rescue, actives largely listed as activators; 0.19% of 330,000 active; AID 485353; calls by dose curve; note: 0% is about no effect; nearly all actives have a fitted effect of over 55% in size
HCV inhibitor – blocks hepatitis C virus; Huh7.5.1 HCVcc-Cre infection, luciferase reporter, 44 h; Potency, µM (highest dose often 41.8 µM), for inactives: at the top dose activity change, negative = inhibition, hits mostly inhibitors; 3.4% of 340,000 active; note: % is set by controls: 0 for no effect and ±100 for the full control effect
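Seed cells (1,000/well) for 4 h; treat with compound and infect with HCVcc-Cre, moi about 0.5. Incubate 44 h, then detect luciferase activity.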
Pf growth 48h – P. falciparum growth inhibition at 48 hours (one generation); AID 504832; P. falciparum luciferase growth in erythrocytes, 48 h; 5.9% of 310,000 active; Potency, µM (highest dose often 28.7 µM), for the others: at the top dose activity change, negative = inhibition, usual class: inhibitors; note: % is set by controls: 0 for no effect and ±100 for the full control effect
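Growth was read as firefly luciferase luminescence after a 48 h, 37 C, 5% CO2 exposure of compounds to reporter-bearing P. falciparum cultures (0.1% parasitemia, 2% hematocrit final) in Albumax-supplemented RPMI 1640.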
Active calls of the source: *; [ ] = remark or other dose. Unless noted, calls come from the whole dose curve; as a rule, active = well fitted curve in the direction sought with a large enough effect; inconclusive = small, poorly fitted or top-dose-only effect, or another doubt; inactive = no such curve, though single readings can be large; an effect the other way counts as inactive or inconclusive. Potency is the fitted concentration of half-maximal effect.

What do the screens show for `CCc1ccccc1-n1nnnc1SCC(=O)Nc1cc(C)on1`?
NS1 inh: 6%; AMA1-RON2 inh: 3%; Pf growth 96h: 9.3µM*; SARS PLP yeast: 1%; HCV inhibitor: -11%; Pf growth 48h: -22%

How did O=c1ccnc(SCCc2ccc([N+](=O)[O-])cc2)[nH]1 do in these assays?
AMA1-RON2 inh: -2%; HCV inhibitor: 4%

What do the screens show for `c1ccc(COC2CCCN(Cc3nc(-c4cnccn4)no3)C2)cc1` (configuration not stated)?
NS1 inh: -4%; AMA1-RON2 inh: -1%; Pf growth 96h: inconclusive; SARS PLP yeast: 1%; HCV inhibitor: 8%; Pf growth 48h: 15%

What do the screens show for `CC(=O)Nc1c(NC(=O)CC#N)[nH]c2c(c1=O)c(=O)n(C)c(=O)n2C`?
NS1 inh: 2%; AMA1-RON2 inh: 14%; Pf growth 96h: -25%; SARS PLP yeast: 0%; HCV inhibitor: 15%; Pf growth 48h: 17%

What do the screens show for `O=C(c1ccc(Cl)cc1)C(CN1CCCCC1)c1ccccc1` (configuration not stated)?
NS1 inh: -89%; AMA1-RON2 inh: 4%; Pf growth 96h: 0%; SARS PLP yeast: -6%; HCV inhibitor: 16µM*; Pf growth 48h: -4%[0.00184 µM]

Results for CN1C(=O)C(C)(C)c2cc(S(=O)(=O)N3CCC(C(=O)NCc4ccc(Cl)cc4)CC3)ccc21 ?
NS1 inh: -5%; AMA1-RON2 inh: 0%; Pf growth 96h: inconclusive; SARS PLP yeast: -6%; HCV inhibitor: inconclusive; Pf growth 48h: inconclusive

What do the screens show for `O=C(NCc1ccc2c(c1)OCO2)c1ccc(S(=O)(=O)N2CCOCC2)cc1`?
AMA1-RON2 inh: -12%; Pf growth 96h: inconclusive; SARS PLP yeast: -2%; HCV inhibitor: -13%; Pf growth 48h: -6%

How did O=C(Nc1ccc(Cl)c(S(=O)(=O)N2CCOCC2)c1)C1CCC1 do in these assays?
AMA1-RON2 inh: -2%; Pf growth 96h: inconclusive; SARS PLP yeast: -3%; HCV inhibitor: -10%; Pf growth 48h: inconclusive

Results for O=C(COc1ccc(Cc2ccccc2)cc1)c1ccc(F)cc1 ?
NS1 inh: -1%; AMA1-RON2 inh: 75%; Pf growth 96h: 5.2µM*; SARS PLP yeast: -7%; HCV inhibitor: -18%; Pf growth 48h: 2%

What do the screens show for `O=C1C=C(NCc2ccc3c(c2)OCO3)CC(c2ccccc2)C1` (configuration not stated)?
NS1 inh: -1%; AMA1-RON2 inh: 7%; Pf growth 96h: -17%; SARS PLP yeast: 1%; HCV inhibitor: -4%; Pf growth 48h: 1%

What do the screens show for `COc1ccc(C2=CC(=O)OC3(CCCCC3)O2)cc1`?
NS1 inh: -60%; AMA1-RON2 inh: -6%; Pf growth 96h: inconclusive; SARS PLP yeast: -11%; HCV inhibitor: -30%; Pf growth 48h: 4.1µM*

How did COc1ccc(C(=O)c2ccc(C)cc2)c(O)c1 do in these assays?
Pf growth 96h: 45%; Pf growth 48h: 54%

What do the screens show for `CC(=O)Nc1ccc(NC(=O)C(C)OC(=O)C2(c3ccccc3F)CCCC2)cc1` (configuration not stated)?
AMA1-RON2 inh: 0%; Pf growth 96h: 12µM*; SARS PLP yeast: -4%; HCV inhibitor: inconclusive; Pf growth 48h: 8.3µM*

What do the screens show for `CCCCn1c(SCC(=O)Nc2cc(C)on2)nnc1-c1cccs1`?
NS1 inh: 0%; AMA1-RON2 inh: -2%; Pf growth 96h: 19%; SARS PLP yeast: 2%; HCV inhibitor: -6%; Pf growth 48h: -16%

How did COCCNC(=O)CN1N=C(c2ccc(OC)cc2)CCC1=O do in these assays?
NS1 inh: 3%; AMA1-RON2 inh: 26%; Pf growth 96h: 9%; SARS PLP yeast: 1%; HCV inhibitor: 14%; Pf growth 48h: 24%

What do the screens show for `COC(=O)c1ccc(NC(=O)C2CCCN2C(=O)OCc2ccccc2)cc1` (configuration not stated)?
NS1 inh: -6%; AMA1-RON2 inh: -3%; Pf growth 96h: 5.9µM*; SARS PLP yeast: 3%; HCV inhibitor: -18%; Pf growth 48h: 3%
